Test results published in PubChem BioAssay (EPA / NIEHS).
Activity calls are given as the source filed them. How the source made its calls: active means hit-call score of the fitted dose curve at least 0.9, where 1 is the maximum; inactive means score below 0.9.

How the values were obtained:
[1] = read-out: TIMP metallopeptidase inhibitor 2 (TIMP2), TIMP2 (gene 7077); experiment: BSK_KF3CT_TIMP2: BioMAP Diversity Plus: KF3CT Assay for TIMP metallopeptidase inhibitor 2 (TIMP2) Biomarker Activity (AID 2283071); conditions: primary human keratinocytes with fibroblasts; actives raise or lower the signal
Method in brief: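 Measurements come from ELISA detection of TIMP-2 at 24 hours in a dosed human keratinocyte and foreskin fibroblast co-culture. DMSO serves as negative control and baseline.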

[2] = read-out: Transforming growth factor beta 1 (TGFb1), TGFB1 (gene 7040); experiment: BSK_KF3CT_TGFb1: BioMAP Diversity Plus: KF3CT Assay for Transforming growth factor beta 1 (TGFb1) Biomarker Activity (AID 2283072); conditions: primary human keratinocytes with fibroblasts; actives raise or lower the signal
Method in brief: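 TGF-b1 ELISA on a 24 h dosed co-culture of human keratinocytes and foreskin fibroblasts; cytotoxicity tracked in parallel cultures by SRB staining.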

[3] = read-out: urokinase plasminogen activator (uPA), PLAU (gene 5328); experiment: BSK_KF3CT_uPA: BioMAP Diversity Plus: KF3CT Assay for urokinase plasminogen activator (uPA) Biomarker Activity (AID 2283075); conditions: primary human keratinocytes with fibroblasts; actives raise or lower the signal
Method in brief: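 ELISA read-out of uPA 24 h after dosing human skin keratinocytes co-cultured with foreskin fibroblasts. Signal change fitted both ways relative to DMSO; sulforhodamine B on parallel cultures marks overt cytotoxicity.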

CD40, CD40 (gene 958) [4] = experiment: BSK_LPS_CD40: BioMAP Diversity Plus: LPS Assay for CD40 Biomarker Activity (AID 2283076); conditions: primary human HUVEC with PBMC; actives raise or lower the signal
Method in brief: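 ELISA readout of CD40 in HUVEC/PBMC co-culture (BSK_LPS system), 24 h post-dosing; bidirectional curve fit, DMSO baseline; parallel SRB total-protein staining for cytotoxicity.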

[5] = read-out: E-selectin (Homo sapiens) (UniProt P16581); experiment: BSK_LPS_Eselectin: BioMAP Diversity Plus: LPS Assay for Eselectin Biomarker Activity (AID 2283077); conditions: primary human HUVEC with PBMC; actives raise or lower the signal
Method in brief: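 ELISA readout of E-selectin, 24 h post-dose, HUVEC + PBMC co-culture (LPS system). Gain or loss of signal vs DMSO baseline, bidirectional fit.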

[6] = read-out: Interleukin-8 (IL8), CXCL8 (gene 3576); experiment: BSK_LPS_IL8: BioMAP Diversity Plus: LPS Assay for Interleukin-8 (IL8) Biomarker Activity (AID 2283078); conditions: primary human HUVEC with PBMC; actives raise or lower the signal
Method in brief: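 HUVEC + PBMC co-culture, LPS-activated; test chemicals dosed, IL-8 read by ELISA at 24 h. Bidirectional curve fit vs DMSO baseline (gain or loss of signal).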

[7] = BSK_LPS_SRB: Viability Assessment in the BioMAP Diversity Plus: LPS Assay (AID 2283079); conditions: primary human HUVEC with PBMC;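 further: total protein by sulforhodamine B absorbance as a cytotoxicity measure; measured one day after compound addition; fitted in both directions against DMSO so loss or gain of signal counts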
Method in brief: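 HUVEC + PBMC co-culture, LPS-stimulated; compound 24 h. 10% TCA fix, 0.1% SRB stain, A560. Bidirectional fit vs DMSO.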

[8] = read-out: Interleukin-1 alpha (IL1a), IL1A (gene 3552); experiment: BSK_LPS_IL1a: BioMAP Diversity Plus: LPS Assay for Interleukin-1 alpha (IL1a) Biomarker Activity (AID 2283080); conditions: primary human HUVEC with PBMC; actives raise or lower the signal
Method in brief: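 HUVEC/PBMC co-culture, LPS system; 24 h after dosing; IL-1a by ELISA; gain or loss of signal fitted bidirectionally vs DMSO baseline.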

[9] = read-out: Monocyte Chemoattractant Protein-1 (MCP1), CCL2 (gene 6347); experiment: BSK_LPS_MCP1: BioMAP Diversity Plus: LPS Assay for Monocyte Chemoattractant Protein-1 (MCP1) Biomarker Activity (AID 2283081); conditions: primary human HUVEC with PBMC; actives raise or lower the signal
Method in brief: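 ELISA read-out of MCP-1 after 24 h chemical dosing of a human umbilical vein endothelial cell/peripheral blood mononuclear cell co-culture stimulated with LPS. Gain or loss of signal fitted relative to DMSO controls.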

[10] = BSK_LPS_PGE2: BioMAP Diversity Plus: LPS Assay for Prostaglandin E2 (PGE2) Biomarker Activity (AID 2283082); conditions: primary human HUVEC with PBMC; actives raise or lower the signal;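 on AC50: secreted prostaglandin E2 measured by ELISA in LPS-stimulated co-culture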
Method in brief: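 Primary human endothelial cells and blood mononuclear cells, co-cultured with LPS, receive test chemical; PGE2 ELISA follows at 24 h, with SRB-stained parallel cultures flagging cytotoxicity.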

[11] = read-out: Macrophage colony-stimulating factor (MCSF), CSF1 (gene 1435); experiment: BSK_LPS_MCSF: BioMAP Diversity Plus: LPS Assay for Macrophage colony-stimulating factor (MCSF) Biomarker Activity (AID 2283083); conditions: primary human HUVEC with PBMC; actives raise or lower the signal
Method in brief: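 HUVEC + PBMC co-culture (human primary), 24 h post-dose; M-CSF by ELISA; gain/loss of signal fitted bidirectionally vs DMSO baseline.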

[12] = read-out: Tissue Factor, F3 (gene 2152); experiment: BSK_LPS_TissueFactor: BioMAP Diversity Plus: LPS Assay for Tissue Factor Biomarker Activity (AID 2283084); conditions: primary human HUVEC with PBMC; actives raise or lower the signal
Method in brief: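 HUVEC/PBMC co-culture, LPS-activated; CD142 ELISA read 24 h post-dose; bidirectional curve fit vs DMSO negative control.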

[13] = read-out: Tumor necrosis factor (Homo sapiens) (UniProt P01375); experiment: BSK_LPS_TNFa: BioMAP Diversity Plus: LPS Assay for Tumour Necrosis Factor alpha (TNFa) Biomarker Activity (AID 2283085); conditions: primary human HUVEC with PBMC; actives raise or lower the signal
Method in brief: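 ELISA-based TNFa endpoint in a human endothelial–PBMC co-culture sampled 24 h post-exposure. Curves were fitted in both directions using DMSO as baseline of activity.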

[14] = read-out: Vascular cell adhesion molecule 1 (VCAM1), VCAM1 (gene 7412); experiment: BSK_LPS_VCAM1: BioMAP Diversity Plus: LPS Assay for Vascular cell adhesion molecule 1 (VCAM1) Biomarker Activity (AID 2283086); conditions: primary human HUVEC with PBMC; actives raise or lower the signal
Method in brief: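 Measured by ELISA: VCAM-1 in LPS-activated HUVEC/PBMC co-cultures 24 h after treatment. Values reflect bidirectional fitting with DMSO as baseline.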

CD38, CD38 (gene 952) = experiment: BSK_SAg_CD38: BioMAP Diversity Plus: SAg Assay for CD38 Biomarker Activity (AID 2283087); conditions: primary human HUVEC with PBMC; actives raise or lower the signal
Method in brief: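 Measures CD38 on a human endothelial/PBMC co-culture driven by SEB and TSST-1, 24 h after compound exposure, using ELISA with fluorescence detection; DMSO defines baseline for bidirectional curve fitting.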

CD40, CD40 (gene 958) [15] = experiment: BSK_SAg_CD40: BioMAP Diversity Plus: SAg Assay for CD40 Biomarker Activity (AID 2283088); conditions: primary human HUVEC with PBMC; actives raise or lower the signal
Method in brief: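 HUVEC/PBMC co-culture, 24 h post-dose; CD40 by ELISA, fluorescence intensity; bidirectional fit vs DMSO negative control.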

CD69, CD69 (gene 969) = experiment: BSK_SAg_CD69: BioMAP Diversity Plus: SAg Assay for CD69 Biomarker Activity (AID 2283089); conditions: primary human HUVEC with PBMC; actives raise or lower the signal;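 on AC50: cell surface CD69 protein quantified by ELISA with fluorescence detection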
Method in brief: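 HUVEC co-cultured with PBMC were dosed with chemical, and CD69 was measured by ELISA with fluorescence read-out 24 h later. Bidirectional curve fitting used DMSO as negative control and activity baseline.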

[16] = read-out: Monocyte Chemoattractant Protein-1 (MCP1), CCL2 (gene 6347); experiment: BSK_SAg_MCP1: BioMAP Diversity Plus: SAg Assay for Monocyte Chemoattractant Protein-1 (MCP1) Biomarker Activity (AID 2283090); conditions: primary human HUVEC with PBMC; actives raise or lower the signal
Method in brief: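 Values derive from bidirectional fitting of ELISA-measured MCP1 against DMSO controls. Readings were taken 24 h after dosing human vascular endothelial cells co-cultured with peripheral blood mononuclear cells under superantigen stimulation.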

[17] = read-out: C-C motif chemokine 2 (Homo sapiens) (UniProt P13500); experiment: BSK_KF3CT_MCP1: BioMAP Diversity Plus: KF3CT Assay for Monocyte Chemoattractant Protein 1 (MCP1/CCL2) Biomarker Activity (AID 2283073); conditions: primary human keratinocytes with fibroblasts; actives raise or lower the signal
Method in brief: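 KF3CT skin co-culture (keratinocytes/foreskin fibroblasts), 24 h post-dose; MCP-1 by ELISA; gain/loss of signal fit bidirectionally vs DMSO baseline.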

[18] = read-out: Matrix Metallopeptidase 9 (MMP9), MMP9 (gene 4318); experiment: BSK_KF3CT_MMP9: BioMAP Diversity Plus: KF3CT Assay for Matrix Metallopeptidase 9 (MMP9) Biomarker Activity (AID 2283074); conditions: primary human keratinocytes with fibroblasts; actives raise or lower the signal;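 further: MMP9 protein level quantified by ELISA in the co-culture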
Method in brief: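 MMP-9 quantified by ELISA after 24 h chemical treatment of primary human skin keratinocyte/fibroblast co-cultures; gain or loss fitted against DMSO, with parallel SRB staining (0.1% SRB, 560 nm) for overt cytotoxicity.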

Measured: AC50

Sequence of Tumor necrosis factor (Homo sapiens) (P01375 whole entry, looked up): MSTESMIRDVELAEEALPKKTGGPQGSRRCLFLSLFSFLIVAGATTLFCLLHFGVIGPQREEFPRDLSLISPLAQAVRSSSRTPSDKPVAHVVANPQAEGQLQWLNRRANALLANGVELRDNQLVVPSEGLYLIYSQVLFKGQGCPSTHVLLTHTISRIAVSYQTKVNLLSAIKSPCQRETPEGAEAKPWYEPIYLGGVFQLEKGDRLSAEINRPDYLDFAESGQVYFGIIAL
Sequence of E-selectin (Homo sapiens) (P16581 whole entry, looked up): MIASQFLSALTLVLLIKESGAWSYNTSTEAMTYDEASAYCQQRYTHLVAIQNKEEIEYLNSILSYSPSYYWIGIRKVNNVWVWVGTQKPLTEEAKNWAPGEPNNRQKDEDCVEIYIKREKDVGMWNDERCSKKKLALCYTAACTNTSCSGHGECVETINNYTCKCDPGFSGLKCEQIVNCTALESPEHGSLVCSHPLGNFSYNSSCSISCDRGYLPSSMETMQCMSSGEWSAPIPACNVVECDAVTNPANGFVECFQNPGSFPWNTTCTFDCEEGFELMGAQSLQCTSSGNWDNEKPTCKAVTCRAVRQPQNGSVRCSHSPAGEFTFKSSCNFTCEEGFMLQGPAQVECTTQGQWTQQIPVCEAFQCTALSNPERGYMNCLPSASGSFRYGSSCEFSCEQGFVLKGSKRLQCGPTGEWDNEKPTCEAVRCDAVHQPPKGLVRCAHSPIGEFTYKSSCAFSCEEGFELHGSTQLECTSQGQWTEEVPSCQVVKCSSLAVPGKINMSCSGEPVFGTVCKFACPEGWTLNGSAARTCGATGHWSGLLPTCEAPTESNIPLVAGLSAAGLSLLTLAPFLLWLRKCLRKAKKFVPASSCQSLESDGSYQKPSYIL

CC(C)(C)OOC(C)(C)CCC(C)(C)OOC(C)(C)C
not listed: [17] | [18]
inactive: all other assays above

Cc1ccc(N=C=O)cc1N=C=O
not listed: [16] | [17] | [18]
inactive: all other assays above

O=C(N[C@H](c1ccccc1)[C@@H]1CN2CCC1CC2)c1c(Cl)ccc(C(F)(F)F)c1Cl
inactive: [17] | [5] | [8] | [9] | [11] | [12] | [13] | CD40, CD40 (gene 958) [15]
active: [2] 48.7 µM | [18] 41.7 µM | [3] 42.7 µM | CD40, CD40 (gene 958) [4] 19.5 µM | [6] 7.76 µM | [7] 29.7 µM | [10] 4.3 µM | [14] 17.7 µM | CD38, CD38 (gene 952) 29.7 µM | CD69, CD69 (gene 969) 29.7 µM
